# Data taken from the supplement of paper PMC8728848.
# Shown is part of a subset that was picked to be rich in the strongest signals.
# B1: Regenerating Gene I (Homo sapiens), P05451 (protein)
# chain: MAQTSSYFMLISCLMFLSQSQGQEAQTELPQARISCPEGTNAYRSYCYYFNEDRETWVDADLYCQNMNSGNLVSVLTQAEGAFVASLIKESGTDDFNVWIGLHDPKKNRRWHWSSGSLVSYKSWGIGAPSSVNPGYCVSLTSSTGFQKWKDVPCEDKFSFVCKFKN
# B2: LKPARMA (Neurospora crassa) (protein)
# chain: MSFHVTAEDARRIEVRDNRTILFARLRREDGEWNDASYELDQIIGNNDGHFQWGGGQNFTETAEDIRFHPKEGAAEQPILRARLRDCNGEFHDRDVNLTEIVENVNGEFQAKF
# How the values were obtained:
# Experiment in all cases: glycan array binding signal (z-score within array); higher = stronger binding
# Conditions in all cases: glycan notation: IUPAC condensed, linker removed
# Fuc(a1-2)Gal(b1-3)GlcNAc = molecular target: Fuc(a1-2)Gal(b1-3)GlcNAc
# Procedure, shortened: (§1)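 Glycan array data were curated from 3228 arrays in the Consortium for Functional Glycomics database and kept only where the protein sequence was available. Glycan names were converted to IUPAC-condensed notation, and columns mapping to the same glycan were averaged. The binding signal is a within-array Z-score, averaged across arrays of the same protein sequence at different concentrations or buffers and across linkers. Negative Z-scores can be read as non-binding.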
# [1] = molecular target: Fuc(a1-2)[GalNAc(a1-3)]Gal(b1-3)GlcNAc
# Procedure, shortened: as §1
# [2] = molecular target: Fuc(a1-3)[GalNAc(b1-4)]GlcNAc
# Procedure, shortened: as §1
# Gal(a1-4)Gal(b1-4)Glc = molecular target: Gal(a1-4)Gal(b1-4)Glc
# Procedure, shortened: as §1
# Gal(a1-4)GlcNAc = molecular target: Gal(a1-4)GlcNAc
# Procedure, shortened: as §1
# [3] = molecular target: Gal(b1-3)GlcNAc(b1-3)Gal(b1-4)GlcNAc
# Procedure, shortened: as §1
# [4] = molecular target: Gal(b1-3)[Fuc(a1-4)]GlcNAc(b1-3)Gal(b1-3)[Fuc(a1-4)]GlcNAc
# Procedure, shortened: as §1
# [5] = molecular target: Gal(b1-4)GlcNAc(a1-6)Gal(b1-4)GlcNAc
# Procedure, shortened: as §1
# Gal3S(b1-4)Glc = molecular target: Gal3S(b1-4)Glc
# Procedure, shortened: as §1
# Gal4S(b1-4)GlcNAc = molecular target: Gal4S(b1-4)GlcNAc
# Procedure, shortened: as §1
# GalNAc(a1-3)GalNAc = molecular target: GalNAc(a1-3)GalNAc
# Procedure, shortened: as §1
# Glc(a1-6)Glc(a1-6)Glc = molecular target: Glc(a1-6)Glc(a1-6)Glc
# Procedure, shortened: as §1
# GlcA(b1-3)GlcNAc = molecular target: GlcA(b1-3)GlcNAc
# Procedure, shortened: as §1
# [6] = molecular target: GlcNAc(b1-2)Gal(b1-3)GalNAc
# Procedure, shortened: as §1
# GlcNAc(b1-3)Gal = molecular target: GlcNAc(b1-3)Gal
# Procedure, shortened: as §1
# [7] = molecular target: GlcNAc(b1-4)Gal(b1-4)GlcNAc
# Procedure, shortened: as §1
# [8] = molecular target: GlcNAc(b1-4)[GlcNAc(b1-6)]GalNAc
# Procedure, shortened: as §1
# GlcNAc3Prop(b1-4)GlcNAc = molecular target: GlcNAc3Prop(b1-4)GlcNAc
# Procedure, shortened: as §1
# Man(a1-3)[Man(a1-6)]Man = molecular target: Man(a1-3)[Man(a1-6)]Man
# Procedure, shortened: as §1
# [9] = molecular target: Man(a1-3)[Man(a1-6)]Man(a1-6)[Man(a1-2)Man(a1-3)]Man(b1-4)GlcNAc(b1-4)GlcNAc
# Procedure, shortened: as §1
# [10] = molecular target: Neu5Ac(a2-3)Gal(b1-3)GlcNAc6S
# Procedure, shortened: as §1
# [11] = molecular target: Neu5Ac(a2-3)Gal(b1-3)[Fuc(a1-4)]GlcNAc(b1-3)Gal(b1-4)[Fuc(a1-3)]GlcNAc
# Procedure, shortened: as §1
# [12] = molecular target: Neu5Ac(a2-3)Gal(b1-4)[Fuc(a1-3)]GlcNAc(b1-6)[Gal(b1-3)]GalNAc
# Procedure, shortened: as §1
# [13] = molecular target: Neu5Ac(a2-6)Gal(b1-4)GlcNAc(b1-2)Man(a1-3)[GlcNAc(b1-2)Man(a1-6)]Man(b1-4)GlcNAc(b1-4)GlcNAc
# Procedure, shortened: as §1
# [14] = molecular target: Neu5Ac(a2-6)Gal(b1-4)GlcNAc(b1-2)Man(a1-3)[Neu5Ac(a2-6)Gal(b1-4)GlcNAc(b1-2)Man(a1-6)]Man(b1-4)GlcNAc(b1-4)GlcNAc
# Procedure, shortened: as §1
# [15] = molecular target: Neu5Ac(a2-6)Gal(b1-4)GlcNAc(b1-2)Man(a1-6)[Gal(b1-4)GlcNAc(b1-2)Man(a1-3)]Man(b1-4)GlcNAc(b1-4)GlcNAc
# Procedure, shortened: as §1
# [16] = molecular target: Neu5Ac(a2-6)Gal(b1-4)GlcNAc(b1-3)Gal(b1-4)[Fuc(a1-3)]GlcNAc(b1-3)Gal(b1-4)[Fuc(a1-3)]GlcNAc
# Procedure, shortened: as §1
# [17] = molecular target: Neu5Ac(a2-8)Neu5Ac(a2-8)Neu5Ac(a2-3)Gal(b1-4)Glc
# Procedure, shortened: as §1
# [18] = molecular target: Fuc(a1-3)[Gal(b1-4)]GlcNAc(b1-4)Gal(b1-4)[Fuc(a1-3)]GlcNAc
# Procedure, shortened: as §1
# [19] = molecular target: Gal(b1-3)GlcNAc(b1-3)Gal(b1-4)Glc
# Procedure, shortened: as §1
# [20] = molecular target: Gal(b1-3)[Fuc(a1-4)]GlcNAc
# Procedure, shortened: as §1
# [21] = molecular target: Gal(b1-3)[Neu5Ac(a2-6)]GalNAc
# Procedure, shortened: as §1
# [22] = molecular target: Gal(b1-3)[Neu5Ac(a2-6)]GlcNAc(b1-6)Gal(b1-4)Glc
# Procedure, shortened: as §1
# [23] = molecular target: Gal(b1-3)[Neu5Ac(b2-6)]GalNAc
# Procedure, shortened: as §1
# [24] = molecular target: Gal(b1-4)GalNAc(a1-3)[Fuc(a1-2)]Gal(b1-4)GlcNAc
# Procedure, shortened: as §1
# [25] = molecular target: Gal(b1-4)GlcNAc(b1-6)Gal(b1-4)GlcNAc(b1-6)GalNAc
# Procedure, shortened: as §1
# Gal6S(b1-4)Glc = molecular target: Gal6S(b1-4)Glc
# Procedure, shortened: as §1
# Glc(b1-6)Glc = molecular target: Glc(b1-6)Glc
# Procedure, shortened: as §1
# [26] = molecular target: GlcNAc(b1-2)Man(a1-3)[GlcNAc(b1-2)Man(a1-6)]Man(b1-4)GlcNAc(b1-4)GlcNAc
# Procedure, shortened: as §1
# [27] = molecular target: Neu5Ac(a2-3)Gal(b1-4)GlcNAc(b1-3)Gal(b1-4)GlcNAc
# Procedure, shortened: as §1
# [28] = molecular target: Neu5Ac(a2-3)Gal(b1-4)[Fuc(a1-3)]GlcNAc(b1-3)Gal(b1-4)[Fuc(a1-3)]GlcNAc(b1-3)Gal(b1-4)[Fuc(a1-3)]GlcNAc
# Procedure, shortened: as §1
# [29] = molecular target: Neu5Ac(a2-6)GalNAc(b1-4)GlcNAc
# Procedure, shortened: as §1
# [30] = molecular target: Neu5Ac(a2-8)Neu5Ac(a2-8)Neu5Ac(a2-8)Neu5Ac(a2-3)[GalNAc(b1-4)]Gal(b1-4)Glc
# Procedure, shortened: as §1
binder,measurement,setting,value
B1,glycan array binding signal (z-score),Fuc(a1-2)Gal(b1-3)GlcNAc,0.417
same,glycan array binding signal (z-score),[1],-0.479
same,glycan array binding signal (z-score),[2],0.315
same,glycan array binding signal (z-score),Gal(a1-4)Gal(b1-4)Glc,3.58
same,glycan array binding signal (z-score),Gal(a1-4)GlcNAc,0.102
same,glycan array binding signal (z-score),[3],-0.537
same,glycan array binding signal (z-score),[4],-0.396
same,glycan array binding signal (z-score),[5],0.071
same,glycan array binding signal (z-score),Gal3S(b1-4)Glc,0.272
same,glycan array binding signal (z-score),Gal4S(b1-4)GlcNAc,0.291
same,glycan array binding signal (z-score),GalNAc(a1-3)GalNAc,-0.588
same,glycan array binding signal (z-score),Glc(a1-6)Glc(a1-6)Glc,-0.118
same,glycan array binding signal (z-score),GlcA(b1-3)GlcNAc,0.836
same,glycan array binding signal (z-score),[6],-0.206
same,glycan array binding signal (z-score),GlcNAc(b1-3)Gal,-0.215
same,glycan array binding signal (z-score),[7],2.18
same,glycan array binding signal (z-score),[8],1.91
same,glycan array binding signal (z-score),GlcNAc3Prop(b1-4)GlcNAc,-0.533
same,glycan array binding signal (z-score),Man(a1-3)[Man(a1-6)]Man,7.74
same,glycan array binding signal (z-score),[9],-0.594
same,glycan array binding signal (z-score),[10],-0.09
same,glycan array binding signal (z-score),[11],5.84
same,glycan array binding signal (z-score),[12],-0.128
same,glycan array binding signal (z-score),[13],-0.412
same,glycan array binding signal (z-score),[14],-0.473
same,glycan array binding signal (z-score),[15],-0.33
same,glycan array binding signal (z-score),[16],-0.304
same,glycan array binding signal (z-score),[17],-0.596
B2,glycan array binding signal (z-score),Fuc(a1-2)Gal(b1-3)GlcNAc,-0.25
same,glycan array binding signal (z-score),[18],-0.077
same,glycan array binding signal (z-score),[19],4.93
same,glycan array binding signal (z-score),[3],-0.249
same,glycan array binding signal (z-score),[20],-0.251
same,glycan array binding signal (z-score),[21],-0.234
same,glycan array binding signal (z-score),[22],5.09
same,glycan array binding signal (z-score),[23],-0.251
same,glycan array binding signal (z-score),[24],-0.149
same,glycan array binding signal (z-score),[25],-0.252
same,glycan array binding signal (z-score),Gal6S(b1-4)Glc,-0.252
same,glycan array binding signal (z-score),Glc(a1-6)Glc(a1-6)Glc,7.12
same,glycan array binding signal (z-score),Glc(b1-6)Glc,6.76
same,glycan array binding signal (z-score),[26],-0.251
same,glycan array binding signal (z-score),[27],-0.235
same,glycan array binding signal (z-score),[28],-0.212
same,glycan array binding signal (z-score),[29],-0.252
same,glycan array binding signal (z-score),[30],-0.248
